For part of these data: Entries with a potency or affinity are not part of this list. The source made the active and inactive calls.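 Rule for the calls, unless noted: active = primary screen active and over 50% activation in each of two duplicate runs; inactive = the rest.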
Experiments:
[1] = test system: TRPC4 beta (transient receptor potential cation channel C4), mouse; experiment: TRPC4 cation channel opening, retest – cell-based, Fluo4 calcium, HEK293 TRPC4beta/mu-opioid, duplicates, 10 µM, confirmation (AID 2426;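 active = fluorescence ratio normalized to control raised more than 50% in primary screen plus both repeat runs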;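 for activation: percent rise of integrated ratio over buffer wells lacking compound which define 0%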); settings: Fluo4 calcium fluorescence, at 10 µM; stronger effect = higher value
[2] = test system: transient receptor potential cation channel C4 beta (TRPC4), mouse; experiment: TRPC4 cation channel opening, second retest – cell-based, second round, Fluo4, HEK293 TRPC4beta/mu-opioid, 1 µM, confirmation (AID 2461); settings: Fluo4 calcium fluorescence, at 1 µM; stronger effect = higher value;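 for activation: 0% = wells without test compound as baseline of integrated fluorescence ratio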
[3] = test system: TRPC4 (transient receptor potential cation channel C4 beta), mouse; experiment: potentiation of DAMGO EC20 TRPC4 response – cell-based, second round, Fluo-4, HEK293 TRPC4beta/mu-opioid, 1 µM, confirmation (AID 2554;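 active = primary screen hit whose fluorescence ratio, in both repeats, exceeds the weak agonist control mean by 3 SD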); settings: DAMGO EC20, Fluo-4 calcium flux, at 1 µM; stronger effect = higher value
[4] = test system: TRPC4 beta (transient receptor potential cation channel C4), mouse; experiment: potentiation of DAMGO EC20 TRPC4 response – cell-based, Fluo-4, HEK293 TRPC4beta/mu-opioid, confirmation (AID 2555;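 active = primary screen hit whose calcium fluorescence ratio, in both repeats, exceeds the weak agonist control mean by 3 SD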); settings: DAMGO EC20, Fluo-4 calcium flux, at 10 µM; stronger effect = higher value
[5] = biological target: Short transient receptor potential channel 4 (Mus musculus) (UniProt Q9QUQ5); experiment: blockers of DAMGO-evoked TRPC4 calcium flux – cell-based, Fluo4, HEK293 TRPC4beta/mu-opioid, confirmation (AID 2636;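 active = calcium signal cut by more than 3 SD below the full-agonist control yet still positive, in both repeats and the earlier primary screen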); settings: at 10 µM; stronger effect = higher value
Short transient receptor potential channel 4 (Mus musculus), sequence (Q9QUQ5 whole entry, looked up): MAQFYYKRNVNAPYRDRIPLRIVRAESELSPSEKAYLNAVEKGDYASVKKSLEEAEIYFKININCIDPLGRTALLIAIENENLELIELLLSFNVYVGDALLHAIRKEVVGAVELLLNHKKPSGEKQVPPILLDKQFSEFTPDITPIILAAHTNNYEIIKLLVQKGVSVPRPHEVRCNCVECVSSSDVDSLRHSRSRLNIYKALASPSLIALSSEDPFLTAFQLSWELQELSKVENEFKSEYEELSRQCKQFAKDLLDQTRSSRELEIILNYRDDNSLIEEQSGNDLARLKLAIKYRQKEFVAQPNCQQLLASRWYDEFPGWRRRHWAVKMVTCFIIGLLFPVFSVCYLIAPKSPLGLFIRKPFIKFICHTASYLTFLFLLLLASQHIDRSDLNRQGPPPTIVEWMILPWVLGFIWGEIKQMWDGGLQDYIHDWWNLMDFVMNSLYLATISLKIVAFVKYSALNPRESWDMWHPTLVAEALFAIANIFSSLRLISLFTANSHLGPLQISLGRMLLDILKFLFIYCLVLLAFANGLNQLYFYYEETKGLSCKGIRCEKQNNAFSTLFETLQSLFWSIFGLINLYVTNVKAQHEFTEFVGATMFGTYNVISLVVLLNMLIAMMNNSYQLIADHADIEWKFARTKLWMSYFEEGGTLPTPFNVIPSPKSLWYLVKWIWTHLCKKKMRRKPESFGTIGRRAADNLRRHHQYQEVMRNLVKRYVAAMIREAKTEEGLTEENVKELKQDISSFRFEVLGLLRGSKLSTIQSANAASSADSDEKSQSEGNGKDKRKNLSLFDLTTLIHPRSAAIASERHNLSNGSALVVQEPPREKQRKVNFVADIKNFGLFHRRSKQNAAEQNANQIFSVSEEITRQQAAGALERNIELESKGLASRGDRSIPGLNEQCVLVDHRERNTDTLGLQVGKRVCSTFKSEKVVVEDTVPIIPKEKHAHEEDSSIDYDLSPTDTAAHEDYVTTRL

[6] = biological target: Short transient receptor potential channel 4 (Mus musculus) (UniProt Q9QUQ5); experiment: blockers of DAMGO-evoked TRPC4 calcium flux – cell-based, second round, Fluo4, HEK293 TRPC4beta/mu-opioid, 1 µM, confirmation (AID 2637;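 active = calcium signal ratio cut to more than 3 SD under the fully stimulated control mean yet still positive, in both repeats and the primary screen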); settings: at 1 µM; stronger effect = higher value
[7] = biological target: Short transient receptor potential channel 4 (Mus musculus) (UniProt Q9QUQ5); experiment: potentiation of DAMGO-evoked TRPC4 calcium signal – cell-based, HEK293 TRPC4/mu-opioid, Fluo-4 calcium, EC20 DAMGO, dose response (AID 434941;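 active = earlier screen potentiator hit that boosts the TRPC4 ion channel at some dose, with a dose response; inactive = no potentiation, no dose response, or not a prior hit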;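 note: calcium entry triggered by an EC20 dose of DAMGO at the co-expressed mu-opioid receptor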)
[8] = biological target: Short transient receptor potential channel 4 (Mus musculus) (UniProt Q9QUQ5); experiment: block of DAMGO-driven TRPC4 calcium entry – cell-based, HEK293 TRPC4/mu-opioid, Fluo-4 calcium, dose response (AID 434942;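 active = primary screen inhibitor hit that blocks the TRPC4 channel at some tested dose, yielding a dose curve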)
[9] = biological target: Short transient receptor potential channel 6 (Mus musculus) (UniProt Q61143); experiment: TRPC6 blockade by TRPC4 inhibitor hits – cell-based, HEK293, membrane potential dye, duplicate, selectivity assay for TRPC4 inhibitor project, confirmation (AID 434948;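 active = active in primary screen and both duplicates, each dropping signal beyond three positive-control SD with fluorescence still positive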); settings: HEK293 TRPC6, membrane potential dye fluorescence, at 10 µM, stimulated with maximal-effect acetylcholine; stronger effect = higher value
Short transient receptor potential channel 6 (Mus musculus), sequence (Q61143 whole entry, looked up): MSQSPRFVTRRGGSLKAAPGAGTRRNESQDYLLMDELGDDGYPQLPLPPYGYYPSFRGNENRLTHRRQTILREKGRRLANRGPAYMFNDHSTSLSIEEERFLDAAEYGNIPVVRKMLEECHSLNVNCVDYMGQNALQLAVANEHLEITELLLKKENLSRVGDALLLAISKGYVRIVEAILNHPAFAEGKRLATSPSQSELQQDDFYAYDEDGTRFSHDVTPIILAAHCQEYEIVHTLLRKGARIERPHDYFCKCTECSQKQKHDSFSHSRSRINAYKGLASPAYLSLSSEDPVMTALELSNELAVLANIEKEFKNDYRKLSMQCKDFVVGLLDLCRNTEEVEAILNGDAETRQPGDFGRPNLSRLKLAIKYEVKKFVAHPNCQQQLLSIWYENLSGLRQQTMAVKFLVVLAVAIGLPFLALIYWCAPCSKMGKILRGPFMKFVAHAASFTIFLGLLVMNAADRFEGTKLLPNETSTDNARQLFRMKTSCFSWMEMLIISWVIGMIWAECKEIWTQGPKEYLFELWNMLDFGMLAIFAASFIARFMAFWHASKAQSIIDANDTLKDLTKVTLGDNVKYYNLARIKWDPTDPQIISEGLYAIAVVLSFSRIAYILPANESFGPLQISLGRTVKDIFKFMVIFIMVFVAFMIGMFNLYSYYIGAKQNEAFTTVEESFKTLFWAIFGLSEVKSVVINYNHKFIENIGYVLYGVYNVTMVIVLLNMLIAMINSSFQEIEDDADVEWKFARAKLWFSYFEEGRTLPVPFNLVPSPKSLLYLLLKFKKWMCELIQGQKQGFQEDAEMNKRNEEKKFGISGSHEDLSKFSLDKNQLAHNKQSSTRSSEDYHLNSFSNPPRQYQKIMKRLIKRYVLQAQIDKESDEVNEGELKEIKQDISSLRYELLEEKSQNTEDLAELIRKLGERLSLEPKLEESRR

[10] = biological target: Short transient receptor potential channel 6 (Mus musculus) (UniProt Q61143); experiment: TRPC6 opening by TRPC4 activator hits – cell-based, HEK293, membrane potential dye, duplicate, selectivity assay for TRPC4 activator project, confirmation (AID 434950;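 active = membrane potential signal rise above negative control mean plus 3 SD in both duplicates, also active in the earlier TRPC4 screen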;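 for activation: 0% = buffer only wells and 100% = acetylcholine maximal-effect wells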); settings: HEK293 TRPC6, membrane potential fluorescence, at 10 µM; activation: stronger effect = higher value; outcome: activation
[11] = biological target: Short transient receptor potential channel 6 (Mus musculus) (UniProt Q61143); experiment: positive modulators of mouse TRPC6 channel – HEK293 cells, membrane potential dye, duplicate, selectivity assay for TRPC4 potentiator project, confirmation (AID 434952;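 active = compound raising the membrane signal above positive-control mean plus 3 SD in both repeats, and a primary screen hit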); settings: HEK293 TRPC6, membrane potential dye fluorescence, at 10 µM, maximal acetylcholine added after compound; stronger effect = higher value
[12] = biological target: Short transient receptor potential channel 4 (Mus musculus) (UniProt Q9QUQ5); experiment: calcium flux activators in TRPC4/5HT1a cells, counter-screen for TRPC4 activator project, cell-based, second counter screen, HEK293 TRPC4/5HT1a, Fluo-4 (AID 434977;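 active = calcium signal rise above buffer-control mean plus 5 SD in both duplicates, and also a hit in the primary screen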;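 for activation: plate controls were assay buffer for no effect and maximal serotonin response for full effect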); settings: Fluo-4 calcium flux, at 10 µM; stronger effect = higher value
[13] = serotonin-gated TRPC4 signal block – cell-based, second counter screen, HEK293 TRPC4/5HT1a, Fluo-4, counter-screen for TRPC4 inhibitor project, confirmation (AID 434978;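 active = primary screen active whose calcium signal fell more than 3 SD beyond the full-serotonin control mean in both duplicate plates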;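 note: serotonin given first at submaximal then at maximal dose after compound preincubation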); settings: Fluo-4 calcium flux, at 10 µM, serotonin added to trigger calcium flux; stronger effect = higher value
[14] = test system: TRPC4 (mouse), co-expressed with 5HT1a in HEK293; experiment: enhancement of serotonin-evoked TRPC4 response – cell-based, second counter screen, HEK293 TRPC4/5HT1a, Fluo-4, counter-screen for TRPC4 potentiator project, confirmation (AID 434979;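 active = signal rise over 3 SD above mean of control wells given weak agonist, in both repeats and first screen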); settings: Fluo-4 calcium flux, at 10 µM, serotonin added at its EC20 dose; stronger effect = higher value
[15] = nonspecific calcium rise without TRPC4 – cell-based, HEK293 mu-opioid receptor line, counter-screen for TRPC4 activator project, confirmation (AID 449723;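 active = hit in primary screen, with calcium signal over 5 SD above buffer well mean in both duplicates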;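 note: counter screen cells carry the mu-opioid receptor alone and lack TRPC4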); settings: HEK293 mu-opioid cells, Fluo-4 calcium fluorescence, at 10 µM; stronger effect = higher value
[16] = nonspecific potentiation of DAMGO calcium response – cell-based, HEK293 mu-opioid receptor line, counter-screen for TRPC4 allosteric potentiator project, confirmation (AID 449724;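 active = calcium signal rise more than 3 SD above the low-dose agonist control mean, in both duplicate plates and the primary screen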); settings: HEK293 mu-opioid receptor cells, Fluo-4 calcium flux, at 10 µM, compound added before EC20 DAMGO stimulus; stronger effect = higher value

Measured: activation

CCOC(=O)C1(CCOc2ccccc2)CCN(Cc2ccc3c(c2)OCCO3)CC1
inactive: [1] | [2] | [3] | [4] | [5] | [6] | [7] | [8] | [9] | [11] | [12] | [13] | [14] | [15] | [16]
active: [10] 74.5%

CCc1cccc(CC)c1NC(=S)NCC(c1cccnc1)N(C)C (stereo not given)
active: [1] 79% | [2] 67% | [10] 46%
inactive: [3] | [4] | [5] | [6] | [7] | [8] | [9] | [11] | [12] | [13] | [14] | [15] | [16]

CN(C)C(CNC(=O)CCc1c[nH]c2ccccc12)c1ccccc1 (stereo not given)
inactive: [3] | [4] | [5] | [6] | [7] | [8] | [9] | [11] | [12] | [13] | [14] | [15] | [16]
active: [1] 89% | [2] 83% | [10] 26%

CCOC(=O)[C@@H]1CCNC[C@@H]1c1ccccc1
active: [1] 217% | [2] 83% | [10] 30.5%
inactive: [3] | [4] | [5] | [6] | [7] | [8] | [9] | [11] | [12] | [13] | [14] | [15] | [16]

CCN(CCCNS(=O)(=O)c1cc(-c2cc(C)no2)ccc1C)Cc1ccccc1
inactive: [3] | [4] | [5] | [6] | [7] | [8] | [9] | [11] | [13] | [14] | [15] | [16]
active: [1] 171% | [2] 96% | [10] 40.5% | [12] 68.6%

COc1ccc(/C=C/CN2CCCC(C(=O)c3ccc(OC)c(F)c3)C2)cc1 (stereo not given)
active: [10] 33%
inactive: [1] | [2] | [3] | [4] | [5] | [6] | [7] | [8] | [9] | [11] | [12] | [13] | [14] | [15] | [16]

CN(C)CCCN(C(=O)c1ccc(S(=O)(=O)N(C)Cc2ccccc2)cc1)c1nc2cc3c(cc2s1)OCO3
inactive: [1] | [2] | [3] | [4] | [5] | [6] | [7] | [8] | [9] | [10] | [11] | [12] | [13] | [14] | [15] | [16]

O=C(NNC(=S)NC(=O)c1ccccc1Cl)c1cccc([N+](=O)[O-])c1
active: [1] 120% | [10] 29% | [12] 77.4% | [15] 23%
inactive: [2] | [3] | [4] | [5] | [6] | [7] | [8] | [9] | [11] | [13] | [14] | [16]

Cc1ccc2c(C)c(C(=O)N(Cc3cccs3)C3CCS(=O)(=O)C3)oc2c1 (stereo not given)
active: [10] 34.5%
inactive: [1] | [2] | [3] | [4] | [5] | [6] | [7] | [8] | [9] | [11] | [12] | [13] | [14] | [15] | [16]

Cc1c(CN2CCC(n3nccc3NC(=O)C3CC3)CC2)[nH]c2ccccc12
inactive: [2] | [3] | [4] | [5] | [6] | [7] | [8] | [9] | [11] | [12] | [13] | [14] | [15] | [16]
active: [1] 138% | [10] 26%

CN(C)c1ccc(NC(=S)N2CCN(c3ncc(C(F)(F)F)cc3Cl)CC2)cc1
active: [1] 112% | [10] 27.5% | [12] 54.3%
inactive: [2] | [3] | [4] | [5] | [6] | [7] | [8] | [9] | [11] | [13] | [14] | [15] | [16]

COc1ccc(C(=O)NC(=S)NNC(=O)CCc2ccccc2)cc1
inactive: [2] | [3] | [4] | [5] | [6] | [7] | [8] | [9] | [11] | [13] | [14] | [15] | [16]
active: [1] 100% | [10] 25% | [12] 61.1%

CC(C)(C)c1ccccc1NC(=O)NC1CCN(Cc2c(F)cccc2Cl)CC1
active: [1] 121% | [10] 36% | [12] 71.5%
inactive: [2] | [3] | [4] | [5] | [6] | [7] | [8] | [9] | [11] | [13] | [14] | [15] | [16]

CCN1CCN(c2ccc(S(=O)(=O)N3CCCCC3)cc2NC(=O)c2cccc(C)c2[N+](=O)[O-])CC1
active: [1] 143% | [12] 40.7%
inactive: [2] | [3] | [4] | [5] | [6] | [7] | [8] | [9] | [10] | [11] | [13] | [14] | [15] | [16]

CN(C)C(CNC(C(=O)Nc1ccc(F)cc1)c1ccccc1)c1ccccc1 (stereo not given)
inactive: [3] | [4] | [5] | [6] | [7] | [8] | [9] | [10] | [11] | [12] | [13] | [14] | [15] | [16]
active: [1] 126% | [2] 68%

From PubChem BioAssay
